Experimental data from PubChem BioAssay (EPA / NIEHS).
The source made the active and inactive calls. The calls were made as follows: active = hit-call score of the fitted dose curve at least 0.9, where 1 is the maximum; inactive = score below 0.9.

Legend:
[1] = ATG_Ets_CIS: Attagene CIS-FACTORIAL HepG2 Assay for human Erythroblast Transformation Specific (ETS) (AID 2282941); conditions: HepG2 ETS cis-reporter transcription, actives raise or lower the signal
Outline: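 Cis-regulated reporter mRNA induction in HepG2 (transient transfection), 24 h exposure, RT-PCR plus capillary electrophoresis detection; DMSO serves as negative control and baseline.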

[2] = molecular target: Hepatocyte nuclear factor 3-beta (Homo sapiens) (UniProt Q9Y261); assay: ATG_FoxA2_CIS: Attagene CIS-FACTORIAL HepG2 Assay for human Forkhead box A2 (FOXA2) (AID 2282942); conditions: HepG2 cis-reporter transcription factor activity, 24 h; actives raise or lower the signal
Chain of Hepatocyte nuclear factor 3-beta (Homo sapiens) (Q9Y261 whole entry, looked up): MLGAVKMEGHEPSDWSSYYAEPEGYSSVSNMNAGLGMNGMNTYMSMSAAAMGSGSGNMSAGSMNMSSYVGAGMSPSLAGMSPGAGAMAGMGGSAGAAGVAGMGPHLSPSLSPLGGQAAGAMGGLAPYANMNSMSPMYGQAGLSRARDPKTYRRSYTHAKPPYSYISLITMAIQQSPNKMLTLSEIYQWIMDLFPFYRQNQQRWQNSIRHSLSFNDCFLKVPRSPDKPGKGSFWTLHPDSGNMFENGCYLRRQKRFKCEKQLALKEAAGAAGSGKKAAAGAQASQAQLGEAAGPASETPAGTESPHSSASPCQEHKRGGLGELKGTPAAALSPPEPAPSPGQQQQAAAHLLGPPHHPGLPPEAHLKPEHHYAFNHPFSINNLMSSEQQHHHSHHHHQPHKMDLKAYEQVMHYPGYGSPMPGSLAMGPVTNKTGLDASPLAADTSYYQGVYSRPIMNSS
Outline: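 HepG2 cells transiently transfected with multiple cis-regulated reporter transcription units, dosed for 24 h. Reporter mRNA measured by RT-PCR, 6-FAM labelling, HpaI digestion and capillary electrophoresis; bidirectional fitting against DMSO baseline.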

[3] = ATG_GATA_CIS: Attagene CIS-FACTORIAL HepG2 Assay for human GATA Binding Protein (AID 2282944); conditions: HepG2 GATA cis-element reporter, Attagene multiplex mRNA; actives raise or lower the signal
Outline: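 Read-out: fluorescent reporter mRNA fragments resolved by capillary electrophoresis after RT-PCR. Human liver HepG2 cells carried transiently transfected cis-regulated reporter constructs; chemicals incubated 24 h; gain or loss of signal fitted relative to DMSO.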

[4] = ATG_GLI_CIS: Attagene CIS-FACTORIAL HepG2 Assay for human Zinc Finger Protein GLI1 (AID 2282945); conditions: HepG2, Attagene cis-factorial reporter mRNA, GLI element; actives raise or lower the signal
Outline: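 Transiently transfected HepG2 cells report endogenous transcription factor activity via cis-element-driven reporter units. After 24 h compound exposure, reporter mRNA was measured by RT-PCR with capillary electrophoresis; bidirectional fitting against DMSO baseline.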

[5] = ATG_GRE_CIS: Attagene CIS-FACTORIAL HepG2 Assay for human Glucocorticoid Response Elements (GRE) (AID 2282947); conditions: HepG2 GRE cis-reporter, Attagene multiplex mRNA; actives raise or lower the signal
Outline: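 Fluorescence intensity of reporter-specific cDNA fragments, separated by capillary electrophoresis, provides the signal. Constructs carry cis-regulating promoters in transiently transfected HepG2 liver cells; 24 h incubation; fitting is bidirectional against DMSO.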

[6] = ATG_ISRE_CIS: Attagene CIS-FACTORIAL HepG2 Assay for human Interferon Regulatory Factor 1 (IRF1) binding to an Interferon-Stimulated Response Element (ISRE) (AID 2282948); conditions: HepG2 ISRE cis-reporter (Attagene), mRNA transcription readout; actives raise or lower the signal
Outline: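 Multiplexed mRNA reporter readout in human liver HepG2 cells: cis-element-driven reporters transfected, compound added for 24 h, transcripts amplified, fluorescently labelled and sized by capillary electrophoresis; curve fitting bidirectional against DMSO.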

[7] = ATG_M_32_CIS: Attagene CIS-FACTORIAL HepG2 Assay for M32 Transcription Factor (Internal Marker) (AID 2282949); conditions: HepG2 Attagene cis-factorial M32 reporter, mRNA; actives raise or lower the signal;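 also: background control marker of the multiplexed CIS panel rather than a real target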
Outline: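 HepG2 human liver cells transiently transfected with cis-promoter-driven multiple reporter transcription units, dosed 24 h. Reporter mRNA quantified by RT-PCR, FAM-labelled primer extension, HpaI digest and capillary electrophoresis; bidirectional fit versus DMSO baseline.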

[8] = molecular target: Hypoxia-inducible factor 1-alpha (Homo sapiens) (UniProt Q16665); assay: ATG_HIF1a_CIS: Attagene CIS-FACTORIAL HepG2 Assay for human Hypoxia Inducible Factor 1 (HIF1A) (AID 2282951); conditions: HepG2 Attagene cis-factorial HIF1a reporter transcription; actives raise or lower the signal
Chain of Hypoxia-inducible factor 1-alpha (Homo sapiens) (Q16665 whole entry, looked up): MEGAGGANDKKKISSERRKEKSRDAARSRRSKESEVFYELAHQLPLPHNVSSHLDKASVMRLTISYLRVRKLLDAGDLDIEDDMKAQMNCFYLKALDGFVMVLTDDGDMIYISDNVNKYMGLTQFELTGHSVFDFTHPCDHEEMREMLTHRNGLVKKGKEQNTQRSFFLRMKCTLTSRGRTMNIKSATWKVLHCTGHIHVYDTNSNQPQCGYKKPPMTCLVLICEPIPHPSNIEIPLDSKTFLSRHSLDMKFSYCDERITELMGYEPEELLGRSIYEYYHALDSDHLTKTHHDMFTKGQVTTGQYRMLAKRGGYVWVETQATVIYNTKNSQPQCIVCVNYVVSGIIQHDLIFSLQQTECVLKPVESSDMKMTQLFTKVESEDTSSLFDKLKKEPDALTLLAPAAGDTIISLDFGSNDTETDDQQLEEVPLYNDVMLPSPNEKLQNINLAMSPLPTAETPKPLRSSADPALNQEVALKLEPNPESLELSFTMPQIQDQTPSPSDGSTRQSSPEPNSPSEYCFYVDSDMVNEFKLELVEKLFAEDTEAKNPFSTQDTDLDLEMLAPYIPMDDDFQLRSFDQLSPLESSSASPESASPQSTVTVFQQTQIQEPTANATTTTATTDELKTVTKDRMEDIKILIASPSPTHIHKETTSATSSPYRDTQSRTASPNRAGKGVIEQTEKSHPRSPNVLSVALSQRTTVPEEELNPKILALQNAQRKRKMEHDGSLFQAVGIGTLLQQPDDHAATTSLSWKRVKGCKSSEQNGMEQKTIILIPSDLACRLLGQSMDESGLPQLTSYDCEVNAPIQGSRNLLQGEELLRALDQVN
Outline: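 HepG2 cells transiently transfected with multiplexed cis-promoter reporter units; reporter mRNA read 24 h after dosing by RT-PCR, 6-FAM primer-extension labelling, HpaI digestion and capillary electrophoresis. Bidirectional fit versus DMSO baseline.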

[9] = molecular target: Hepatocyte nuclear factor 6 (Homo sapiens) (UniProt Q9UBC0); assay: ATG_HNF6_CIS: Attagene CIS-FACTORIAL HepG2 Assay for human Hepatocyte Nuclear Factor 6 (HNF6) (AID 2282952); conditions: HepG2 Attagene cis-factorial HNF6 reporter transcription; actives raise or lower the signal
Chain of Hepatocyte nuclear factor 6 (Homo sapiens) (Q9UBC0 whole entry, looked up): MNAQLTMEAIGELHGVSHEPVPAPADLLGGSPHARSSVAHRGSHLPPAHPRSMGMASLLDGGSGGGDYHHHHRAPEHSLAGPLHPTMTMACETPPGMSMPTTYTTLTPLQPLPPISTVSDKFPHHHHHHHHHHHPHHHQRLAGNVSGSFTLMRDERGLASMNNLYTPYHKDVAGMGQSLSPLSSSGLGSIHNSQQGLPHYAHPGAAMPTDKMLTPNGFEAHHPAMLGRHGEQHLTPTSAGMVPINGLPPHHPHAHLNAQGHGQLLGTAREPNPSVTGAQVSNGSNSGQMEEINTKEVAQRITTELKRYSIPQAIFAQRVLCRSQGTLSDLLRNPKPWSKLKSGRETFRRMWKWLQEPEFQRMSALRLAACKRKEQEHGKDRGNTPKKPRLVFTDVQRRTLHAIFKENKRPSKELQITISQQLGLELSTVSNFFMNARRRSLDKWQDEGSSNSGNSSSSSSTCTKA
Outline: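 Endogenous factor activity read in transiently transfected HepG2 via promoter-regulated reporter transcripts. RNA harvested 24 h post-dosing, reverse-transcribed, PCR-amplified, FAM-labelled, HpaI-digested and resolved by capillary electrophoresis; fitted in both directions against DMSO.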

[10] = molecular target: Heat shock factor protein 1 (Homo sapiens) (UniProt Q00613); assay: ATG_HSE_CIS: Attagene CIS-FACTORIAL HepG2 Assay for human Heat Shock Transcription Factor 1 (HSE) (AID 2282953); conditions: HepG2 HSE cis-reporter, Attagene RNA transcription; actives raise or lower the signal
Chain of Heat shock factor protein 1 (Homo sapiens) (Q00613 whole entry, looked up, the tested form may be a part): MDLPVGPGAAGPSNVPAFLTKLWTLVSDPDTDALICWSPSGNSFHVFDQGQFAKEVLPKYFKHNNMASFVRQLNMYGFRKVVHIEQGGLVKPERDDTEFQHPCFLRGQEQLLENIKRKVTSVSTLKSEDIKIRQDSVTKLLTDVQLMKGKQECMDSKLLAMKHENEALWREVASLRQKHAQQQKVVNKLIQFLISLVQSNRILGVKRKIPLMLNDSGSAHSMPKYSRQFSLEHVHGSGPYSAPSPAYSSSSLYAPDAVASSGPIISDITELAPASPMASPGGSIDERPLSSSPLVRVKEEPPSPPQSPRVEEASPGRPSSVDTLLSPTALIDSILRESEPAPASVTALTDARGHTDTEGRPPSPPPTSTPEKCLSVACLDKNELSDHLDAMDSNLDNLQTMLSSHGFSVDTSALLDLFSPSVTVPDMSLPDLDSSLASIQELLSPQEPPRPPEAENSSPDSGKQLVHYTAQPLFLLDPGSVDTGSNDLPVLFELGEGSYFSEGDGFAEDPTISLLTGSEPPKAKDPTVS
Outline: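 Read-out: fluorescence of reporter-specific RT-PCR fragments separated by capillary electrophoresis. HepG2 carrying transfected cis-element reporter units; 24 h dosing; activity fitted in both directions relative to DMSO baseline.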

[11] = ATG_MRE_CIS: Attagene CIS-FACTORIAL HepG2 Assay for human Metal Responsive Element (MRE) (AID 2282954); conditions: HepG2 MRE cis-reporter transcription, Attagene multiplex; actives raise or lower the signal
Outline: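 Measured here is mRNA induction from an MRE cis-element reporter in HepG2 after 24 h, quantified by fluorescence of labelled RT-PCR products on capillary electrophoresis; gain- and loss-of-signal fits use DMSO as baseline.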

[12] = molecular target: Paired box protein Pax-6 (Homo sapiens) (UniProt P26367); assay: ATG_Pax6_CIS: Attagene CIS-FACTORIAL HepG2 Assay for human Paired Box 6 (PAX6) (AID 2282956); conditions: HepG2 CIS-FACTORIAL PAX6 reporter transcription, RNA readout; actives raise or lower the signal
Chain of Paired box protein Pax-6 (Homo sapiens) (P26367 whole entry, looked up): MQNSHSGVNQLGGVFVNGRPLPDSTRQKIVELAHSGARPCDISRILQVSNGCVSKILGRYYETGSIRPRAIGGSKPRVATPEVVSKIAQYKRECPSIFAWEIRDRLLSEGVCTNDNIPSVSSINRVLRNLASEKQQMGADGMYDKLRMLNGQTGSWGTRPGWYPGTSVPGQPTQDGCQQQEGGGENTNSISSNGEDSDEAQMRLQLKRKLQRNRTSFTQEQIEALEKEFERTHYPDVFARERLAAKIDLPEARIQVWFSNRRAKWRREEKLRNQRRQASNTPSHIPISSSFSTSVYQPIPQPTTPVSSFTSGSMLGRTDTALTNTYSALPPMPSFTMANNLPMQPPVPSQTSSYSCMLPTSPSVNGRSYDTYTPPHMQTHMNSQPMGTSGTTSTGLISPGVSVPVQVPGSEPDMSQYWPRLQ
Outline: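 Fluorescent RT-PCR products separated by capillary electrophoresis report PAX6-linked promoter mRNA in HepG2 cells 24 h post-dose. Curves fitted bidirectionally, DMSO as negative control.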

[13] = ATG_PXRE_CIS: Attagene CIS-FACTORIAL HepG2 Assay for human Pregnane X Receptor Element (PXRE) (AID 2282957); conditions: HepG2 Attagene CIS-FACTORIAL PXRE reporter, mRNA; actives raise or lower the signal
Outline: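 Reporter transcripts under endogenous PXR-responsive cis-regulation quantified from total RNA of transfected HepG2 cells 24 h post-dosing, via RT-PCR with fluorescent primer extension and capillary electrophoresis. Gain or loss of signal fitted against DMSO baseline.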

[14] = ATG_RORE_CIS: Attagene CIS-FACTORIAL HepG2 Assay for human RAR-related Orphan Receptor Element (RORE) (AID 2282959); conditions: HepG2 Attagene cis-factorial RORE reporter, mRNA; actives raise or lower the signal
Outline: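 HepG2 cells transiently transfected with multiple cis-element reporter transcription units, exposed to chemical for 24 h. Reporter mRNA quantified by RT-PCR, 6-FAM primer-extension labeling, HpaI digestion and capillary electrophoresis; bidirectional fit versus DMSO baseline.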

[15] = ATG_FoxO_CIS: Attagene CIS-FACTORIAL HepG2 Assay for human Forkhead box O (FoxO) (AID 2282943); conditions: HepG2 Attagene cis-reporter, FoxO element, mRNA; actives raise or lower the signal
Outline: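 HepG2 cells transiently transfected with cis-element-driven reporter units report endogenous FoxO activity. After 24 h chemical exposure, reporter mRNA quantified by RT-PCR, fluorescent labeling, HpaI digestion and capillary electrophoresis; bidirectional fit versus DMSO.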

[16] = ATG_M_06_CIS: Attagene CIS-FACTORIAL HepG2 Assay for M06 Transcription Factor (Internal Marker) (AID 2282950); conditions: HepG2 Attagene CIS-FACTORIAL M06 internal marker reporter; actives raise or lower the signal
Outline: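 Terse: HepG2, transient MRTU transfection (FuGene 6), 24 h dosing; total RNA, oligo(dT) RT, PCR, FAM label, HpaI cut, capillary electrophoresis; bidirectional fit vs DMSO baseline; background-control endpoint.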

[17] = ATG_PBREM_CIS: Attagene CIS-FACTORIAL HepG2 Assay for human Phenobarbital-responsive Enhancer Module (PBREM) (AID 2282955); conditions: HepG2 PBREM cis-reporter, Attagene multiplexed transcription; actives raise or lower the signal
Outline: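 HepG2 cells transiently transfected with multiple cis-regulated reporter transcription units; endogenous factor activity at the PBREM element measured as reporter mRNA 24 h after dosing, via RT-PCR and capillary electrophoresis of fluorescent fragments; bidirectional fitting versus DMSO.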

[18] = ATG_PPRE_CIS: Attagene CIS-FACTORIAL HepG2 Assay for human Peroxisome Proliferator-activated Response Element (PPRE) (AID 2282958); conditions: HepG2 PPRE cis-element reporter, Attagene transcription factor profiling; actives raise or lower the signal
Outline: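 HepG2 cells transiently transfected with multiplexed cis-element reporter units measure endogenous transcription factor activity. After 24 h compound exposure, reporter mRNA is quantified by RT-PCR, 6-FAM labeling, HpaI digestion and capillary electrophoresis; bidirectional fits are made against DMSO baseline.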

Measured: AC50

N#CS
not listed: [15] | [16] | [17] | [18]
inactive: all other assays above

CCCCOP(=O)(CCCC)OCCCC
active: [13] 6.97 µM
not listed: [11] | [14]
inactive: all other assays above

O=C(O)COc1cc(Cl)c(Cl)cc1Cl
active: [18] 33.5 µM
not listed: [17]
inactive: all other assays above

C#C[C@]1(O)CC[C@H]2[C@@H]3CCC4=CC(=O)CC[C@]4(C)[C@H]3CC[C@@]21C
not listed: [8]
inactive: all other assays above

Cl[C@H]1OCCO[C@@H]1Cl
active: [8] 49.6 µM
not listed: [15]
inactive: all other assays above

C[C@]12CC[C@@H](O)C[C@@H]1CC[C@@H]1[C@@H]2CC[C@]2(C)C(=O)CC[C@@H]12
active: [13] 6.91 µM
not listed: [8] | [16] | [17] | [18]
inactive: all other assays above

CCCCCCCCBr
not listed: [18]
inactive: all other assays above

Oc1cc(Cl)c(Cl)cc1Cl
active: [11] 63 µM | [12] 54 µM | [13] 25.8 µM | [14] 46.2 µM
not listed: [5] | [17] | [18]
inactive: all other assays above

CN(C)C(=S)S
active: [13] 26.3 µM
not listed: [5] | [14] | [17] | [18]
inactive: all other assays above

COc1ccccc1N
not listed: [5] | [13] | [16] | [17] | [18]
inactive: all other assays above

O=C(N[C@H]1CN2CCC1CC2)c1ccc2c(c1)OCCO2
active: [18] 100 µM
not listed: [15]
inactive: all other assays above

Clc1cccc(Cl)c1
not listed: [15] | [16]
inactive: all other assays above

CCCCCCCCCCCCc1cccc(S(=O)(=O)O)c1
not listed: [10] | [13] | [14] | [18]
inactive: all other assays above
